# A selection: hits, their analogues and other compounds. The true share with any hit is near 6.2%.
# ATXN2 expr inh – inhibitors of ATXN2 expression. HEK-293 ATXN2-luciferase reporter, luminescence, 24 h. Potency, µM (titrated, usually from 57 µM), inactives show at the highest dose activity change, negative = inhibition, actives largely listed as inhibitors. 360,000 compounds, 0.72% hits; further: on the % scale 0 is the no-effect control and ±100 the full control effect; nearly all actives have a fitted effect of over 55% in size
#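 ATXN2-luciferase reporter cells (luciferase flanked by upstream and downstream ATXN2 gene portions) were treated 24 h at 37 °C with compounds at up to 57 uM. SteadyGlo luminescence gave expression; GF-AFC fluorescence gave viability.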
# HT1080 IDH1KD tx – toxicity to HT-1080 IDH1 knockdown cells (counter line); HT-1080 IDH1 knockdown viability, ATP luminescence, 48 h; Potency, µM (top dose mostly 46.1 µM), inactives show top-dose activity, negative = toxicity, actives largely listed as cytotoxic; 360,000 compounds, 2% hits; AID 686971;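 further: 0% = DMSO wells and -100% = cell-free medium wells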
#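 Assay cells: HT-1080 with IDH1 knockdown, 750 per well, RPMI/5% FBS. Exposure: 48 h at 37 °C following 2 h pre-incubation. Read: CellTiter-Glo luminescence; fitted concentration-response, curve class assigned.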
# HT1080NT lethal – kills 2HG-producing HT-1080-NT fibrosarcoma cells; HT-1080-NT fibrosarcoma viability, CellTiter-Glo ATP luminescence, 48 h; Potency, µM (titrated, usually from 46.1 µM), for the others: at the highest dose activity, negative = less viability, hits mostly cytotoxic; 360,000 compounds, 1.6% hits; AID 686970;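 further: NT is the 2HG producing partner of a matched IDH1 knockdown line; 0% = DMSO-treated cells and -100% = media-only wells without cells; nearly all actives have a fitted effect of over 55% in size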
#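 A 48-hour cytotoxicity screen used HT-1080-NT cells plated 2 hours before compound delivery. ATP-based CellTiter-Glo luminescence measured viability, normalized to DMSO and no-cell controls.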
# KB-V1 cytotox – KB-V1 MDR subline cytotoxicity; KB-V1 MDR cells viability, CellTiter-Glo, 72 h; Potency, µM (doses to about 46.1 µM), hits mostly cytotoxic; 400,000 compounds, 3.4% hits; further: on the % scale 0 is the no-effect control and ±100 the full control effect; nearly all actives have a fitted effect of over 60% in size
#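 Luminescent ATP read-out (CellTiter-Glo, 10 min) measures survival of drug-selected KB-V1 MDR cells after 72 h, 37 degrees C compound exposure. Medium: phenol-red-free DMEM, 10% FBS. Values from fitted concentration-response curves.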
# S2 tox – viability counter-screen for ATXN expression inhibitors; S2 cells (HEK-293 line with an ATXN2-luciferase reporter) viability, CellTiter-Fluor protease fluorescence, 24 h; Potency, µM (series often up to 56.7 µM), most hits filed as cytotoxic; 400,000 compounds, 0.49% hits; further: nearly all actives have a fitted effect of over 40% in size
# KB-3-1 tox – kills parental KB-3-1 adenocarcinoma cells | KB-3-1 viability, CellTiter-Glo ATP luminescence, 72 h | Potency, µM (doses to about 46.1 µM), usual class: cytotoxic | 400,000 compounds, 1.4% hits | AID 1347075; further: on the % scale 0 is the no-effect control and ±100 the full control effect; nearly all actives have a fitted effect of over 60% in size
#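 Cells are dispensed, compounds pinned in, plates held at 37 °C for 72 h, then CellTiter-Glo is added and luminescence read after 10 minutes. Cell line: parental KB-3-1 in phenol-red-free DMEM, 10% FBS.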
# The depositor's hits bear a star; i = inactive; u = inconclusive; x = no result given; [ ] = dose if it differs, or a comment. The call rests on the fitted dose curve; in most records, active means well fitted curve in the direction sought with a large enough effect; inconclusive means small, poorly fitted or top-dose-only effect, or another doubt; inactive means no such curve, though single readings can be large; an effect the other way counts as inactive or inconclusive. Potency means the concentration at half of the fitted maximal effect.
SMILES,ATXN2 expr inh,HT1080 IDH1KD tx,HT1080NT lethal,KB-V1 cytotox,S2 tox,KB-3-1 tox
C1CN2CCC1CC2,8%,x,x,x,i,x
O=C(NC(c1cccnc1)C(F)(F)F)c1cnn(-c2nccc(-c3cccs3)n2)c1C1CC1 (stereo not drawn),x,x,x,x,i,x
CCOC(=O)C(O)(c1ccc(N(CC)C(=O)OC)cc1)C(F)(F)F (stereo not drawn),16%,4%,-5%,21µM*,i,i
CC1CN(C(=O)c2ccc(S(=O)(=O)Nc3ccccc3F)cc2)CC(C)O1 (stereo not drawn),6%,0%,-11%,i,u,i
C[C@@H](N)C(=O)c1ccccc1,x,x,x,x,i,x
CCC(=NCc1ccc2c(c1)OCO2)c1c(O)n(C)c(=O)n(C)c1=O,-25%,-19%,-14%,i,i,15µM*
c1cc2c(c(N3CCNCC3)c1)OCCO2,6%,x,x,x,i,x
COc1cc(/C=C/[N+](=O)[O-])ccc1O,-26%,u,u,i,u,u
CC(C)c1ccc(NC(=O)CN2C(=O)CN=C(c3ccccc3)c3ccccc32)cc1,7%,x,x,i,u,i
COc1cc2nc(CN3CC=C(c4ccccc4)CC3)[nH]c(=O)c2cc1OC,1µM*,1%,1%,u,i,7.3µM*
CCCCCn1c(=O)c(C(=O)Nc2ncccc2C)c(O)c2ccccc21,-6%,21µM*,18µM*,5.2µM*,i,i
COc1ccc(CC2NCC(O)C2OC(C)=O)cc1 (stereo not drawn),0.011µM*,0.13µM*,1.8µM*,0.18µM*,u,0.18µM*
Cc1ccc(OCC(=O)Nc2ccc(Cl)cc2C(=O)c2ccccc2)c(Br)c1,0%,x,x,i,i,i
C=C1C(C)C2C(Cc3ccccc3)NC(=O)C23OC(=O)/C=C/C(O)CCCC(C)C/C=C/C3C1O (stereo not drawn),-11%,8.2µM*,u,u,u,u
CN1CCc2cc3c(cc2[C@@H]1[C@@H]1OC(=O)c2c1ccc1c2OCO1)OCO3,x,x,x,x,i,x
Cc1cccc(-n2c(/C=C\c3cccc(Br)c3)nc3ccccc3c2=O)c1,x,x,x,i,x,i
C[C@@H]1O[C@@H](O[C@@H]2C=C3CCC4C(CC[C@]5(C)[C@@H](c6ccc(=O)oc6)CC[C@]45O)[C@@]3(C)CC2)[C@H](O)[C@H](O)[C@H]1O (stereo partly drawn),-82%,0.0092µM*,0.0073µM*,u,u,0.01µM*
CCC(c1nnnn1Cc1ccccc1)N1CCC(n2c(=O)[nH]c3ccccc32)CC1 (stereo not drawn),u,u,26µM*,u,i,i
CC/C(=C(\c1ccc(O)cc1)c1ccc(OCCN(C)C)cc1)c1ccccc1,u,18µM*,16µM*,u,x,i
COc1ccc2c(c1)C(c1ccc(N(CCCl)CCCl)cc1)=NCC2,u,26µM*,u,i,u,i
CC[N+]1(CC)CCC(OC(=O)C(O)(c2ccccc2)c2ccccc2)C1 (stereo not drawn),4%,x,x,x,i,x
Cc1ccc(-n2nc3c(=O)n(CC(=O)NCC(C)c4ccccc4)nc(C)c3c2C)cc1 (stereo not drawn),-27%,x,x,i,u,i
COc1cccc(Nc2nc(C(N)Cc3ccc(F)cc3)cs2)n1 (stereo not drawn),25µM*,15µM*,23µM*,u,u,u
Cc1cc(C)cc(N2C(=O)NC(=O)/C(=C\c3cccn3-c3ccccc3)C2=O)c1,u,u,-21%,18µM*,u,u
CC(C)(C)c1cc([N+](=O)[O-])cc(C(C)(C)C)c1O,u,u,u,i,u,12µM*
SMILES,ATXN2 expr inh,HT1080 IDH1KD tx,HT1080NT lethal,KB-V1 cytotox,S2 tox,KB-3-1 tox
O=c1c2ccccc2nc(-c2ccoc2)n1-c1ccccc1Cl,-29%,u,-18%,16µM*,u,u
COC(/C(C)=C/C=C/C(C)=C/c1coc(C)n1)C(C)C1CC(O)C2(C)OC2C=CC(C)C2CC(CC(=O)O2)CC2OC2C(=O)O1 (stereo not drawn),-14%,u,0.013µM*,i,u,u
O=C1NC(=S)NC(=O)C1=Cc1cccn1-c1ccc(O)cc1,24µM*,23µM*,u,i,19µM*,u
COc1ccc(OC)c(C2C(C#N)=C(N)Oc3c2c(C)nn3-c2cccc(Cl)c2)c1 (stereo not drawn),-2%,u,u,i,i,23µM*
COc1ccc(S(=O)(=O)N(C)C[C@H]2OCCCC[C@@H](C)Oc3ccc(N(C)C)cc3C(=O)N([C@H](C)CO)C[C@@H]2C)cc1,-12%,3%,-1%,i,u,i
Cc1ccc(C(=O)Nc2nc3ccccc3[nH]2)cc1,3.5µM*,u,u,u,i,u
CCOC(=O)[C@]12Cc3cc(C)ccc3[C@H]1N(C1CCCCC1)C(=O)c1cc(OC)ccc12,5µM*,3.3µM*,2.9µM*,4.1µM*,4.5µM*,3.3µM*
CC12CC[C@H]3[C@@H](CCC4(O)C[C@H](O)CCC34/C=N/NC(=O)c3ccccc3F)C1(O)CCC2C1=CC(=O)OC1 (stereo partly drawn),u,u,-12%,i,u,18µM*
CCCCCn1c(=O)c(C(=O)Nc2nc3ccccc3[nH]2)c(O)c2ccccc21,-9%,-7%,-3%,u,i,u
CCc1cc2c(s1)-n1c(C)nnc1CN=C2c1ccccc1Cl,59%,x,x,x,i,x
COC(=O)C1=C(c2ccc(OCc3ccccc3)cc2)C[C@@H]2CC[C@H]1N2C(=O)NC1CCN(Cc2ccccc2)CC1,13µM*,u,u,i,11µM*,u
OC(c1ccccc1)(c1ccccc1)C1CCNCC1,8%,-2%,-19%,i,i,i
CC(=O)OC(C)(C)/C=C/C(=O)[C@](C)(O)[C@H]1[C@H](O)C[C@@]2(C)[C@@H]3CC=C4[C@H](C[C@H](O)C(=O)C4(C)C)[C@]3(C)C(=O)C[C@]12C,14µM*,0.033µM*,0.082µM*,8.2µM*,x,0.15µM*

# Bioassay records deposited in PubChem BioAssay by National Center for Advancing Translational Sciences (NCATS).
